Source: PubChem
The list is not random: actives were taken first. Their share in the collection is about 6.2%.
Lassa entry inh: blocks Lassa virus binding to or entry into cells | Potency, µM (highest dose often 37.9 µM), inactives show top-dose activity change, negative = inhibition, most hits filed as inhibitors | 1.2% of 300,000 active | AID 540256 | Lassa virus pseudotype entry inhibition, cell reporter; calls by dose curve; tested in HEK293 cells; further: potency means the concentration at half of the fitted maximal effect; nearly all actives have a fitted effect of over 50% in size
FMDV inh: foot and mouth disease virus antiviral activity | FMDV antiviral cell-based qHTS | Potency, µM (titrated, usually from 57.9 µM), inactives show at the top dose activity change, negative = inhibition, usual class: inhibitors | 1.2% of 410,000 active | AID 1159524; calls by dose curve; tested in HEK293T cells; further: read-out not given here; potency means the concentration at half of the fitted maximal effect; nearly all actives have a fitted effect of over 45% in size
MARV entry inh: inhibitors of Marburg virus binding or cell entry; Marburg virus pseudotyped entry inhibition, cell reporter; Potency, µM (top dose mostly 37.8 µM), without a hit: top-dose activity change, negative = inhibition, actives largely listed as inhibitors; 1.8% of 300,000 active; AID 540276; calls by dose curve; tested in HEK293 cells; further: potency means the concentration at half of the fitted maximal effect
HCMV inh: blocks human cytomegalovirus replication; HFF cells, HCMV-luciferase reporter, 72 h; stronger effect = lower value; activity change, negative = inhibition, % at 57.5 µM; 4.5% of 410,000 active; AID 1259415; in the data active means activity change below about -60%; inconclusive means no clear call, values can overlap the other calls; inactive means above about -39%
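Cell-based, HFFs, 1000 cells/well, 16 h 37C; cpds in DMSO + HCMV-luc, MOI 1 PFU/cell; 72 h 37C; OneGlo luminescence after 5 min RT; norm. to buffer vs Salinomycin 10uM.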
* hit, by the source's call; ? = inconclusive; . = no result given; [ ] = dose if it differs, or a comment. On the % scale 0 is the no-effect control and ±100 the full control effect.

SMILES	Lassa entry inh	FMDV inh	MARV entry inh	HCMV inh
CCc1ccc(/C=C2\SC(=S)N(CCC(=O)NCCCN3CCOCC3)C2=O)cc1	4%[46.1 µM]	1%	?	-74*
Cc1ccc(S(=O)(=O)c2nc(-c3ccccc3F)oc2N2CC(C)OC(C)C2)cc1 (stereo unspecified)	16µM*	27%	-17%	-20
O=[N+]([O-])c1cc(S(=O)(=O)N2CCCCCC2)ccc1F	?	?	11µM*	-97*
Cc1ccc(NC(=O)CC(C)CC(=O)NCc2ccccc2)cc1Cl (stereo unspecified)	.	-16%	.	28
C=C1C(=O)OC2C1C(OC(=O)C(C)=CC)CC(=C)C1C(O)C3OC3(C)C21O (stereo unspecified)	-15%[46.1 µM]	28µM*	-23%	?
CCNC(=S)N=Nc1c(O)[nH]c2ccc(C(C)C)cc12	3.5µM*	-24%	-23%	-66*
O=C1C(=C2SCCCS2)CC/C1=C\c1ccc(F)cc1	1.1µM*	5µM*	2.5µM*	-91*
CC(C)c1ccc(N(C(=O)c2snc(C(N)=O)c2N)C(C(=O)NCC2CCCO2)c2ccc(N(C)C)cc2)cc1 (stereo unspecified)	?	18µM*	?	-86*
Cc1cccc(C(=O)N2CCC(=O)N(C(COCc3ccccc3)Cc3ccccc3)CC2)c1 (stereo unspecified)	5.8µM*	0%	1%	-20
O=C1OC(Nc2nc(-c3ccc(F)cc3)cs2)c2ccccc21 (stereo unspecified)	1%[46.1 µM]	-19%	?	-91*
COc1ccc(-c2nc(NC(=O)c3ccc(OCC(=O)Nc4ccc(F)cc4)c(OC)c3)sc2C)cc1	?	18µM*	?	23
NS(=O)(=O)c1ccc(CCNCc2ccccc2OCc2ccc(F)cc2)cc1	?	?	?	-67*
COc1ccc(S(=O)(=O)c2c(O)c3ccc(C(=O)Nc4ccccc4)cc3[nH]c2=O)cc1	?	?	.	-33
c1ccc(-c2nnc(SCc3nc4ccccc4[nH]3)n2Cc2ccco2)cc1	8%	-7%	-12%	-68*
CCS(=O)(=O)c1ccc(C=NNc2nc3ccccc3o2)cc1	?	-14%	?	45
CC(=O)Nc1ccc(NC(=O)Cn2c(CC(=O)N3CCCC3)nc3ccccc32)cc1	-10%	5%	16%	-88*
c1ccc(CN2CCC(Nc3ncnc4sccc34)CC2)cc1	-3%	-14%	-5%[46.1 µM]	-29
CN1CCN(C(=O)/C(=C/c2cccs2)NC(=O)c2cccs2)CC1	-2%	-6%	?	?
Cc1ccccc1Nc1nc(N)nc(CSc2nnnn2-c2ccccc2)n1	?	.	-13%	?
Cc1ccc(C(=O)N/N=C/c2ccc(-c3cccc(Cl)c3)o2)cn1	-23%	?	?	-37
CCCOc1ccc(C(=O)Nc2ccc(Cl)cn2)cc1	18µM*	?	6.3µM*	-6
COc1ccc(N/C=C/C(=O)c2sc(-c3ccccc3)nc2C)cc1	?	-31%	?	-61*
Cc1nc(/C(N)=N/OC(=O)c2c(-c3ccccc3Cl)noc2C)cs1	-25%	-13%	7.9µM*	-39
Cc1cc(C)c(C)c(S(=O)(=O)NCC(=O)NCC2CCCCC2)c1C	-12%[46.1 µM]	34%	?	-62*
CCCNc1nc(=S)n(-c2ccccc2)c(C)c1C(C)=O	1%	4%	16%[46.1 µM]	?
SMILES	Lassa entry inh	FMDV inh	MARV entry inh	HCMV inh
O=C(NCCC1=CCCCC1)c1ccc(F)c(S(=O)(=O)N2CCOCC2)c1	0%	-6%	-8%	0
Cc1cc(-c2nc3ccccc3s2)ccc1N	3.5µM*	-73%	?	-3
Cc1nn2c(=O)cc(COC(=O)c3cccc(NC(=O)c4cccs4)c3)nc2s1	20%[46.1 µM]	10µM*	.	-11
COCCN(Cc1cc2cc(C)cc(C)c2nc1Cl)C(=O)Nc1ccccc1	-6%	12%	-14%	2
Cc1ccc(C2(C)CC(C)(C)N(C(=O)CSc3nnc(C)s3)c3ccccc32)cc1 (stereo unspecified)	7.9µM*	?	?	-39
Cc1cc(NC(=O)C2CCN(S(=O)(=O)c3ccc(Br)s3)CC2)ccc1Br	-1%[46.1 µM]	?	1%[46.1 µM]	-32
Cc1cc(C)c(C(=O)/C=C/C=C/c2ccccc2)c(=O)[nH]1	-14%	39%	5%	12
O=C1/C(=C/c2ccccc2)CCC1C1CCCC1 (stereo unspecified)	?	22%	?	-34
CCOc1cccc(C(=O)Nc2cccc(-c3nnc(-c4ccc(C)cc4)o3)c2)c1	0%	-25%	?	-70*
CCC(=NCCO)c1c(O)n(C2CCCCC2)c(=O)[nH]c1=O	-15%	-5%	4%	15
CC1CCN(CC(O)COc2ccc(F)cc2)CC1 (stereo unspecified)	.	-10%	.	-34
O=C(Nc1ccc(C(=O)N2CCOCC2)cc1)c1cc(-c2cccnc2)nc2ccc(Cl)cc12	?	?	-5%[46.1 µM]	-69*
C(=Cc1cccnc1)c1ccncc1	-2%[46.1 µM]	17%	-10%[46.1 µM]	-26
Cc1cc(C)cc(NC(=O)C2CCCN2S(=O)(=O)c2ccc3nc(-c4ccccc4)[nH]c3c2)c1 (stereo unspecified)	-15%[46.1 µM]	-15%	.	38
CCc1nnc(NC(=O)CN2CCOCC2)s1	5%	16%	3%	17
O=C(NC1CCCCCCC1)C1CCN(c2nc3ccccc3o2)CC1	?	14µM*	?	-88*
CCC1CCCCN1Cc1nc2ccccc2c(=O)n1CC(C)=O (stereo unspecified)	.	3%	.	-22
CC(C)CC(=O)NC(=S)Nc1ccc(CN2CCOCC2)cc1	25%[46.1 µM]	19%	?	26
CCCN(C)C[C@H]1Oc2cc(C#Cc3ccc(F)cc3)ccc2S(=O)(=O)N([C@H](C)CO)C[C@@H]1C	.	8%	.	35
O=S(=O)(NC12CC3CC(CC(C3)C1)C2)c1ccc(F)cc1	-25%	-5%	-4%	-11
COC(=O)c1scc(C)c1NC(=O)Nc1ccccc1	1%	-13%	-3%[46.1 µM]	-99*
C/C(=N\Nc1cc(N2CCOCC2)ncn1)c1ccccc1	.	43%	.	-11
Cc1ccc(OCC(=O)N/N=C\c2c(C)n(C)c3ccccc23)c([N+](=O)[O-])c1	-18%	0%	10µM*	.
Cc1ccc(-n2c(C)cc(/C=C(\C#N)C(=O)Nc3ccc(C)c(C)c3)c2C)cc1	12%[46.1 µM]	0%	?	1
COc1ccc2c(c1)c1c(c(=O)n(-c3ccc(F)c(Cl)c3)c(=O)n1Cc1cccc(C)c1)n2C	28%[46.1 µM]	-21%	.	12
C[C@H]1CN([C@@H](C)CO)S(=O)(=O)c2ccc(Br)cc2O[C@H]1CN(C)C(=O)c1ccccc1F	.	.	.	-5
O=C(CN1C(=O)COc2ccccc21)NCCN1CCOCC1	16%	5%	-2%[46.1 µM]	-75*
CCOCCN1CCN(C2c3ccccc3CSc3ccccc32)CC1 (stereo unspecified)	?	-24%	13µM*	?
CCCC(=O)Nc1ccc2oc(-c3ccncc3)nc2c1	14%	37%	23%	-11
